Screens (PubChem)
VACV Venus inh: vaccinia inhibition (Venus reporter). Potency, µM (series often up to 36.5 µM), usual class: inhibitors. Vaccinia virus Venus reporter expression, fluorescence. 0.46% of 330,000 active. AID 720580; calls by dose curve; tested in A549 cells; note: nearly all actives have a fitted effect of over 30% in size
LASV entry inh: inhibitors of Lassa virus binding or cell entry; Lassa virus pseudotype entry inhibition, cell reporter; Potency, µM (titrated, usually from 37.9 µM), hits mostly inhibitors; 1.2% of 300,000 active; AID 540256; calls by dose curve; tested in HEK293 cells; note: nearly all actives have a fitted effect of over 50% in size
FMDV antiviral: foot and mouth disease virus antiviral activity. 1.2% of 410,000 active. Potency, µM (highest dose often 57.9 µM), hits mostly inhibitors. FMDV antiviral cell-based qHTS; calls by dose curve; tested in HEK293T cells; note: read-out not given here; nearly all actives have a fitted effect of over 45% in size
Vaccinia mCherry: inhibitors of vaccinia virus infection (mCherry reporter signal). Vaccinia virus mCherry reporter infection, fluorescence. Potency, µM (top dose mostly 36.5 µM), actives largely listed as inhibitors. 0.63% of 310,000 active. AID 720579; calls by dose curve; tested in A549 cells; note: nearly all actives have a fitted effect of over 35% in size
Marburg entry inh: inhibitors of Marburg virus binding or cell entry; Marburg virus pseudotyped entry inhibition, cell reporter; Potency, µM (titrated, usually from 37.8 µM), usual class: inhibitors; 1.8% of 300,000 active; AID 540276; calls by dose curve; tested in HEK293 cells
HCMV antiviral: blocks human cytomegalovirus replication; HFF cells, HCMV-luciferase reporter, 72 h; stronger effect = lower value; activity change, negative = inhibition, % at 57.5 µM; 4.5% of 410,000 active; AID 1259415; in the data active = activity change below about -60%; inconclusive = no clear call, values can overlap the other calls; inactive = above about -39%
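Human foreskin fibroblasts infected with luciferase-reporter HCMV at MOI 1 PFU/cell, compounds at two doses. Luciferase measured 72 h post infection; normalized to buffer-only basal and Salinomycin (10uM) controls.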
A number is an active result; i = inactive; ? = inconclusive; nt = no result shown; ! = repeats disagree; [ ] = another dose, or the depositor's remark. In the library only some 6.5% were active in any assay of this set; here they are far more common.

SMILES	VACV Venus inh	LASV entry inh	FMDV antiviral	Vaccinia mCherry	Marburg entry inh	HCMV antiviral
O=C(Nc1ccc(Oc2ccccc2)cc1)c1csc([C@@H]2O[C@H](CO)[C@@H](O)[C@H]2O)n1	i	nt	15.8µM	i	nt	-93.3
Cc1ccc(CNC(=O)C2CCN(S(=O)(=O)c3c(C)noc3/C=C/c3ccco3)CC2)cc1	i	nt	i	i	i	i
Cc1cc(N2CCN(C)CC2)nc2ccc(NC(=O)c3ccc(Br)o3)cc12	nt	i	i	nt	i	i
O=C(NCCN1CCCC1)[C@@H]1[C@@H](CO)[C@@H]2Cn3c(cccc3=O)[C@@H]2N1C(=O)c1ccccc1	nt	nt	nt	nt	nt	i
Cc1ccc(C)c(OCCn2cc(C(=O)O)c3ccccc32)c1	i	i	i	i	i	i
CC(=O)CC1c2ccccc2C=C(c2ccsc2)N1c1ccc(-c2cccs2)cc1 (stereo not given)	i	nt	i	i	nt	-78
CC(C)C[C@H]1CN=C(Nc2ccccc2)N1CC1CCCC1	i	nt	i	i	nt	i
CCCCN1C[C@H](c2ccc(OC)cc2)[C@@H](CC(=O)Nc2ccc(Br)cc2)C1=O	i	i	i	i	nt	i
Cc1cc(N/N=C/c2ccccc2)nc(NCc2ccccc2)n1	?	?	i	10µM	?	i
O=C(COC(=O)/C=C/c1ccc(F)cc1)Nc1ccc(S(=O)(=O)N2CCOCC2)cc1	i	i	i	i	?	i
Cc1ccc(Cn2cc(CN3CC(N(C)C)CS3(=O)=O)nn2)cc1 (stereo not given)	i	nt	i	i	nt	i
CSc1ccc(CCNC(=O)c2ccc3c(c2)nc2n3CCCCC2)cc1	i	i	i	i	nt	-76.3
COc1ccc(OC[C@@H]2CC3[C@@H](c4ccc(Br)cc4)[C@H](C)CC[C@H]3C(=O)O2)cc1 (stereo not given in full)	nt	nt	nt	nt	i	nt
CN(NC(=O)NN(C)C(=O)c1ccccc1)C(=O)c1ccccc1	i	i	i	i	?	i
CCn1c(SCc2nc(-c3cccs3)no2)nnc1-c1c[nH]c2ccccc12	i	20µM	22.4µM	i	?	?
Oc1ccc(C[C@H]2NCCc3cc(O)c(O)cc32)cc1O	i	?	i	i	2.8µM	i
COc1ncc(-c2ccc(N3C(c4ccsc4)=Cc4ccccc4C3CC(C)=O)cc2)cn1 (stereo not given)	i	nt	i	i	nt	i
CC(C)N(C(=O)CN1CCN(C(=O)C2COc3ccccc3O2)CC1)C(C)C (stereo not given)	nt	nt	i	nt	nt	i
CCN(CC)C(=O)Cn1c(=O)n(-c2ccc(Cl)c(Cl)c2)c(=O)c2c(C)c(C(=O)N(CC)CC)sc21	i	i	i	i	nt	i
COc1cc(C#Cc2c(-c3cncn3C)n(C)c3ccc(-c4cc(OC)c(OC)c(OC)c4)cc23)cc(OC)c1	11µM	nt	i	?	nt	i
Cc1ccccc1N=C1Nc2ccccc2N[C@]12C[C@H]1CCC(=O)N3CC[C@@H](C2)[C@@H]13	i	nt	i	?	nt	i
CC(=O)Nc1ccc(S(=O)(=O)Nc2cccc(NC(=O)c3ccco3)c2)cc1	i	i	i	i	i	-71
CCN1CC(CN(C)Cc2cn(-c3ccc(C)cc3)nc2-c2cccc(C)c2)CC1=O (stereo not given)	i	?	i	i	11µM	i
COCCn1c(Cc2ccccc2)nnc1SCC(=O)N1CCCC1=O	nt	nt	i	nt	nt	i
Cc1cc(C)cc(N2CCn3c2nc2c3c(=O)n(Cc3c(F)cccc3Cl)c(=O)n2C)c1	i	i	i	i	nt	i
SMILES	VACV Venus inh	LASV entry inh	FMDV antiviral	Vaccinia mCherry	Marburg entry inh	HCMV antiviral
COc1ccc(S(=O)(=O)Nc2cccc(S(=O)(=O)N3CCCCCC3)c2)cc1	i	i	i	i	i	i
c1ccc(-c2nc3ccccc3[nH]2)cc1	i	nt	i	i	nt	i
Cc1ccc(Cn2c(C(CO)Nc3nc(-c4ccc(F)cc4)cs3)nc3ccccc32)cc1 (stereo not given)	?	nt	i	i	nt	-60
CCCOc1ccc(/C=N/Nc2ccccc2[N+](=O)[O-])c(O)c1	i	2.82µM	11.2µM	i	4.47µM	?
CCN(CC)C(=O)CSc1nc2cc3c(cc2c(=O)n1CCCC(=O)NCCc1ccc(OC)c(OC)c1)OCO3	i	nt	i	i	i	-67.2
CCN(CC)S(=O)(=O)c1ccc(N2CCN(c3ccccc3OC)CC2)c(N)c1	i	?	22.4µM	?	?	-80.2
Cc1nnc(SCC(=O)Nc2ccc3c(c2)OCO3)o1	i	i	i	i	i	-60
Cc1ccc(S(=O)(=O)N(C)C)cc1-n1c(SCC(=O)Nc2ccc(F)cc2)nc2ccccc2c1=O	nt	nt	i	nt	i	i
Oc1ccccc1-c1cc(-c2cccc(F)c2)n[nH]1	nt	?	i	nt	i	i
N#CCC(=O)N/N=C/c1cc(-c2ccccc2)n(-c2ccc(Cl)cc2)c1-c1ccccc1	i	?	25µM	i	?	?
Cc1cc(SCC(=O)N/N=C/c2ccc(O)cc2O)nc2ccccc12	?	?	i	1.1µM	?	i
Cc1oc2c(cc(NS(=O)(=O)c3ccc4c5c(cccc35)C(=O)N4)c3ccccc32)c1C(=O)OC(C)C	nt	?	i	nt	i	i
Cc1cccc[n+]1CC(=O)c1ccc([N+](=O)[O-])cc1	i	i	i	i	i	-86.8
Nc1ccc(CC(N)c2csc(Nc3ncccn3)n2)cc1 (stereo not given)	?	nt	i	?	nt	i
Oc1ccc(Cl)cc1-c1cc(-c2cccc(Br)c2)n[nH]1	nt	?	i	nt	?	-93.2
O=C(N/N=C\c1cn(-c2ccccc2)nc1-c1ccccc1)c1ccc(Br)o1	i	?	?	?	?	i
O=C(CCC(=O)N1CCN(c2ccccc2F)CC1)N1CCN(c2ccc(F)cc2)CC1	i	?	22µM	i	i	-62
O=[N+]([O-])c1ccc(-c2cnc(SC(c3ccccc3)c3ccccc3)[nH]2)cc1	?	3.55µM	?	?	?	?
COc1ccc(N(C(=O)CCl)C(C(=O)NC2CCCCC2)c2cccnc2)cc1 (stereo not given)	2.8µM	13µM	11µM	11µM	?	-102
CCOC(=O)c1nc(NNC(=O)c2ccc([N+](=O)[O-])cc2)sc1C	?	?	i	?	8.9µM	-97
Cc1ccc(C)c(NC(=O)CSc2nnc(CCCCCNC(=O)OC(C)(C)C)o2)c1	nt	i	16µM	nt	i	i
COc1ccc(/C=C\C(=O)NC2CC(=O)N(c3ccc(F)cc3)C2)cc1OC (stereo not given)	i	i	i	i	nt	i
CC(C)C[C@H](N)C(=O)N1CCC(C(=O)N[C@H](C(=O)NC(C)c2ccccc2)C(C)C)CC1 (stereo not given in full)	i	nt	i	i	nt	i
COCc1nnc(NC(=O)c2ccc(S(=O)(=O)N3CCCc4ccccc43)cc2)o1	?	?	i	?	?	-78
COc1ccc(C(=O)N[C@H]2CC[C@@]34CCCN3C(=O)CCC[C@H]4[C@H]2Cc2ccccc2)cc1	nt	nt	nt	nt	nt	i
CCC1CCCCN1S(=O)(=O)c1ccc2c(c1)CCN2C(=O)C1CCC1 (stereo not given)	i	?	?	i	?	i
O=C(Nc1ccc(Oc2ccccc2)cc1)c1csc([C@H]2C[C@H](O)[C@@H](CO)O2)n1	i	nt	7.94µM	i	nt	-97.0
CCCOc1ccc(C(=O)N/N=C/c2c[nH]c3ccc(Br)cc23)cc1	i	?	i	i	i	i
C[C@@H]1CN([C@@H](C)CO)C(=O)c2cc(C#Cc3ccccc3)cnc2O[C@@H]1CN(C)Cc1ccccn1	i	nt	i	i	nt	i
